Several values for one entry are separate records, joined by “and”; a condition that tells them apart may be missing. Identical values can stand only once. Activity calls are given as the source filed them. The calls were made as follows: active = hit-call score of the fitted dose curve at least 0.9, where 1 is the maximum; inactive = score below 0.9.
Experiments:
[1] = ATG_ISRE_CIS: Attagene CIS-FACTORIAL HepG2 Assay for human Interferon Regulatory Factor 1 (IRF1) binding to an Interferon-Stimulated Response Element (ISRE) (AID 2282948); conditions: HepG2 ISRE cis-reporter (Attagene), mRNA transcription readout; actives raise or lower the signal
Procedure, shortened: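 Multiplexed mRNA reporter readout in human liver HepG2 cells: cis-element-driven reporters transfected, compound added for 24 h, transcripts amplified, fluorescently labelled and sized by capillary electrophoresis; curve fitting bidirectional against DMSO.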

[2] = ATG_M_32_CIS: Attagene CIS-FACTORIAL HepG2 Assay for M32 Transcription Factor (Internal Marker) (AID 2282949); conditions: HepG2 Attagene cis-factorial M32 reporter, mRNA; actives raise or lower the signal;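 also: background control marker of the multiplexed CIS panel rather than a real target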
Procedure, shortened: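 HepG2 human liver cells transiently transfected with cis-promoter-driven multiple reporter transcription units, dosed 24 h. Reporter mRNA quantified by RT-PCR, FAM-labelled primer extension, HpaI digest and capillary electrophoresis; bidirectional fit versus DMSO baseline.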

[3] = ATG_M_06_CIS: Attagene CIS-FACTORIAL HepG2 Assay for M06 Transcription Factor (Internal Marker) (AID 2282950); conditions: HepG2 Attagene CIS-FACTORIAL M06 internal marker reporter; actives raise or lower the signal
Procedure, shortened: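 Terse: HepG2, transient MRTU transfection (FuGene 6), 24 h dosing; total RNA, oligo(dT) RT, PCR, FAM label, HpaI cut, capillary electrophoresis; bidirectional fit vs DMSO baseline; background-control endpoint.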

[4] = molecular target: Hypoxia-inducible factor 1-alpha (Homo sapiens) (UniProt Q16665); experiment: ATG_HIF1a_CIS: Attagene CIS-FACTORIAL HepG2 Assay for human Hypoxia Inducible Factor 1 (HIF1A) (AID 2282951); conditions: HepG2 Attagene cis-factorial HIF1a reporter transcription; actives raise or lower the signal
Procedure, shortened: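 After 24 h chemical exposure of reporter-transfected HepG2 cells, reporter cDNA was PCR-amplified, labelled by 6-FAM primer extension (2 min 95 C, 20 s 68 C, 10 min 72 C), HpaI-cut (2 h, 37 C) and analysed by CE.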

[5] = molecular target: Hepatocyte nuclear factor 6 (Homo sapiens) (UniProt Q9UBC0); experiment: ATG_HNF6_CIS: Attagene CIS-FACTORIAL HepG2 Assay for human Hepatocyte Nuclear Factor 6 (HNF6) (AID 2282952); conditions: HepG2 Attagene cis-factorial HNF6 reporter transcription; actives raise or lower the signal
Procedure, shortened: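 Using cis-element reporters in HepG2 liver cells, the assay tracks endogenous factor-driven transcription 24 h post-dosing. Signal comes from 6-FAM-labelled, HpaI-digested RT-PCR fragments, with gain or loss scored against DMSO.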

[6] = ATG_MRE_CIS: Attagene CIS-FACTORIAL HepG2 Assay for human Metal Responsive Element (MRE) (AID 2282954); conditions: HepG2 MRE cis-reporter transcription, Attagene multiplex; actives raise or lower the signal
Procedure, shortened: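 Measured here is mRNA induction from an MRE cis-element reporter in HepG2 after 24 h, quantified by fluorescence of labelled RT-PCR products on capillary electrophoresis; gain- and loss-of-signal fits use DMSO as baseline.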

[7] = molecular target: Paired box protein Pax-6 (Homo sapiens) (UniProt P26367); experiment: ATG_Pax6_CIS: Attagene CIS-FACTORIAL HepG2 Assay for human Paired Box 6 (PAX6) (AID 2282956); conditions: HepG2 CIS-FACTORIAL PAX6 reporter transcription, RNA readout; actives raise or lower the signal
Procedure, shortened: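 Fluorescent RT-PCR products separated by capillary electrophoresis report PAX6-linked promoter mRNA in HepG2 cells 24 h post-dose. Curves fitted bidirectionally, DMSO as negative control.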

[8] = ATG_PXRE_CIS: Attagene CIS-FACTORIAL HepG2 Assay for human Pregnane X Receptor Element (PXRE) (AID 2282957); conditions: HepG2 Attagene CIS-FACTORIAL PXRE reporter, mRNA; actives raise or lower the signal
Procedure, shortened: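 Using HepG2 transfected with multiple reporter transcription units, endogenous factor-driven transcription was scored as reporter mRNA after 24 h exposure.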

[9] = ATG_PPRE_CIS: Attagene CIS-FACTORIAL HepG2 Assay for human Peroxisome Proliferator-activated Response Element (PPRE) (AID 2282958); conditions: HepG2 PPRE cis-element reporter, Attagene transcription factor profiling; actives raise or lower the signal
Procedure, shortened: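 PPRE activity in HepG2: transient cis-reporter transfection, 24 h compound incubation, reporter mRNA by RT-PCR and CE fluorescence; gain/loss fitted against DMSO.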

[10] = ATG_RORE_CIS: Attagene CIS-FACTORIAL HepG2 Assay for human RAR-related Orphan Receptor Element (RORE) (AID 2282959); conditions: HepG2 Attagene cis-factorial RORE reporter, mRNA; actives raise or lower the signal
Procedure, shortened: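 A 24-hour exposure of transfected HepG2 hepatoma cells precedes RNA isolation and reporter RT-PCR. Labeled products are digested with HpaI and resolved by capillary electrophoresis, with gain or loss of signal scored relative to DMSO.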

[11] = ATG_Sox_CIS: Attagene CIS-FACTORIAL HepG2 Assay for human SRY-box transcription factor (SOX) (AID 2282960); conditions: HepG2 Attagene cis-factorial SOX reporter, mRNA; actives raise or lower the signal
Procedure, shortened: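 HepG2, cis reporter units, 24 h exposure. Reporter mRNA: RT-PCR → FAM labelling → HpaI → CE fluorescence. Bidirectional fit vs DMSO.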

[12] = molecular target: Transcription factor Sp1 (Homo sapiens) (UniProt P08047); experiment: ATG_Sp1_CIS: Attagene CIS-FACTORIAL HepG2 Assay for human Specificity Protein 1 (Sp1) (AID 2282961); conditions: HepG2 Sp1 cis-reporter transcription, actives raise or lower the signal
Procedure, shortened: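 Liver-derived HepG2 cells, cis-element reporter library, 24 h treatment; RNA isolated, cDNA amplified with reporter-specific primers, FAM-labeled fragments sized on capillary analyzer. DMSO baseline, bidirectional curve fit.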

[13] = ATG_SREBP_CIS: Attagene CIS-FACTORIAL HepG2 Assay for human Sterol Regulatory Element Binding (SREBP) (AID 2282962); conditions: HepG2 Attagene cis-factorial SREBP reporter, mRNA; actives raise or lower the signal
Procedure, shortened: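 Endogenous factor activity is measured in HepG2 through multiplexed reporter units under cis-element control. Following a 24 h incubation, reporter transcripts are reverse-transcribed, PCR-amplified and sized by capillary electrophoresis; activity is fitted in both directions relative to DMSO.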

[14] = molecular target: Signal transducer and activator of transcription 3 (Homo sapiens) (UniProt P40763); experiment: ATG_STAT3_CIS: Attagene CIS-FACTORIAL HepG2 Assay for human Signal Transducer and Activator of Transcription 3 (STAT3) (AID 2282963); conditions: HepG2, Attagene cis-factorial STAT3 reporter transcription; actives raise or lower the signal
Procedure, shortened: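 Fluorescence intensity of 6-FAM-labelled reporter fragments, separated by capillary electrophoresis after RT-PCR, gave the signal. Cells were HepG2 transfected with cis-element reporter units and treated 24 h; fitting was bidirectional relative to DMSO.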

[15] = ATG_TA_CIS: Attagene CIS-FACTORIAL HepG2 Assay for human TA Basal Promoter (AID 2282964); conditions: HepG2 Attagene CIS-factorial TA basal promoter reporter; actives raise or lower the signal
Procedure, shortened: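 Transfected HepG2, 24 h compound exposure; RNA → RT-PCR → FAM primer extension → HpaI cut → CE fluorescence. Gain/loss-of-signal fitted against DMSO negative control. Background-control readout.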

[16] = ATG_TCF_b_cat_CIS: Attagene CIS-FACTORIAL HepG2 Assay for human T-Cell-Factor with beta-catenin (TCF/b-cat) (AID 2282965); conditions: HepG2 TCF/beta-catenin cis-reporter transcription, actives raise or lower the signal
Procedure, shortened: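 Cells of the HepG2 line carry transiently transfected reporter units whose promoters respond to endogenous factors. Twenty-four hours post-dosing, reporter mRNA induction is measured by fluorescent RT-PCR and capillary electrophoresis, with DMSO as baseline.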

[17] = ATG_TAL_CIS: Attagene CIS-FACTORIAL HepG2 Assay for human TAL Basal Promoter (AID 2282966); conditions: HepG2 Attagene cis-factorial TAL promoter reporter; actives raise or lower the signal;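 also: background control endpoint measuring basal TAL promoter reporter mRNA not a specific factor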
Procedure, shortened: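 After 24 hours of chemical exposure, transfected HepG2 cells yielded RNA that was converted to 6-FAM-labelled, HpaI-digested reporter fragments for capillary electrophoresis. Values derive from bidirectional fitting against DMSO controls.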

[18] = ATG_TGFb_CIS: Attagene CIS-FACTORIAL HepG2 Assay for human Transforming Growth Factor (TGF) (AID 2282967); conditions: HepG2 Attagene CIS TGFb reporter, mRNA transcription; actives raise or lower the signal
Procedure, shortened: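 Readout: fluorescently labeled reporter cDNA fragments resolved by capillary electrophoresis after RT-PCR. Transfected HepG2 cells dosed for 24 h; endogenous TF activity at TGFB1-linked cis element; gain or loss fitted relative to DMSO.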

[19] = ATG_PBREM_CIS: Attagene CIS-FACTORIAL HepG2 Assay for human Phenobarbital-responsive Enhancer Module (PBREM) (AID 2282955); conditions: HepG2 PBREM cis-reporter, Attagene multiplexed transcription; actives raise or lower the signal
Procedure, shortened: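 Measures endogenous factor action on a phenobarbital-responsive enhancer module. HepG2 transiently carrying cis reporters, 24 h treatment, mRNA read-out by RT-PCR plus capillary electrophoresis.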

[20] = molecular target: Heat shock factor protein 1 (Homo sapiens) (UniProt Q00613); experiment: ATG_HSE_CIS: Attagene CIS-FACTORIAL HepG2 Assay for human Heat Shock Transcription Factor 1 (HSE) (AID 2282953); conditions: HepG2 HSE cis-reporter, Attagene RNA transcription; actives raise or lower the signal
Procedure, shortened: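 Read-out: fluorescence of reporter-specific RT-PCR fragments separated by capillary electrophoresis. HepG2 carrying transfected cis-element reporter units; 24 h dosing; activity fitted in both directions relative to DMSO baseline.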

Measured: AC50

Sequence of Signal transducer and activator of transcription 3 (Homo sapiens) (P40763 whole entry, looked up, the tested form may be a part): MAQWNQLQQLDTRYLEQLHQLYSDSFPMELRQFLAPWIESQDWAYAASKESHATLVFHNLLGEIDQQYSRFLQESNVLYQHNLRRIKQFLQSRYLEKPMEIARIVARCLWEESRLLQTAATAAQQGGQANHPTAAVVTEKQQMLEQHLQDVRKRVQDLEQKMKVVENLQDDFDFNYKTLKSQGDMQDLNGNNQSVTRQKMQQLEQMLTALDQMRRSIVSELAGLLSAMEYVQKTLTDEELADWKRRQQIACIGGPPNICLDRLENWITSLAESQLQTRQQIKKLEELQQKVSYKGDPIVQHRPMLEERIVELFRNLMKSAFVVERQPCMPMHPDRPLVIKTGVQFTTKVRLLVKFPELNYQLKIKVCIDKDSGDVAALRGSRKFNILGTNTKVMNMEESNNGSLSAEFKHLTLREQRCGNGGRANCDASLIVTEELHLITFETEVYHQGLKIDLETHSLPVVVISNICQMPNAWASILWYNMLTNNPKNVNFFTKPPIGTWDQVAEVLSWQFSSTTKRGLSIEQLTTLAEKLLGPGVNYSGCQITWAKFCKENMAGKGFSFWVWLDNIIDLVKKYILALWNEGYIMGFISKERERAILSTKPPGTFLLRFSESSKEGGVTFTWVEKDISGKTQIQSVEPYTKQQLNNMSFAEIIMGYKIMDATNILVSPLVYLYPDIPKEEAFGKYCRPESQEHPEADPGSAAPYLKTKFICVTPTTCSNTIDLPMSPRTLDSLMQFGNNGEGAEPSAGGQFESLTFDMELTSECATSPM
Sequence of Heat shock factor protein 1 (Homo sapiens) (Q00613 whole entry, looked up, the tested form may be a part): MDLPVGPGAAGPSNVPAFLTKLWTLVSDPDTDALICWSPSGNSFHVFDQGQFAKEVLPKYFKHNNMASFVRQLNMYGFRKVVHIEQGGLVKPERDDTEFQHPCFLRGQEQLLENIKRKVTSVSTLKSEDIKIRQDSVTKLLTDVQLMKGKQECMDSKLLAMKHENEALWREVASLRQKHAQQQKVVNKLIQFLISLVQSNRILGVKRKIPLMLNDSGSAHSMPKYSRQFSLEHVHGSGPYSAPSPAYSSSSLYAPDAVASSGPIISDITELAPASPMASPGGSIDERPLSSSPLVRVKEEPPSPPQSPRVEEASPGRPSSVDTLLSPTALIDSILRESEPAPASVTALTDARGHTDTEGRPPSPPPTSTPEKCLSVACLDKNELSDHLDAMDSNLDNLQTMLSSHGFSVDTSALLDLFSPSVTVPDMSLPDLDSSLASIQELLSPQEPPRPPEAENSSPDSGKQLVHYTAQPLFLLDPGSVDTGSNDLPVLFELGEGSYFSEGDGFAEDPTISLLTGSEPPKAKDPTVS
Sequence of Hypoxia-inducible factor 1-alpha (Homo sapiens) (Q16665 whole entry, looked up): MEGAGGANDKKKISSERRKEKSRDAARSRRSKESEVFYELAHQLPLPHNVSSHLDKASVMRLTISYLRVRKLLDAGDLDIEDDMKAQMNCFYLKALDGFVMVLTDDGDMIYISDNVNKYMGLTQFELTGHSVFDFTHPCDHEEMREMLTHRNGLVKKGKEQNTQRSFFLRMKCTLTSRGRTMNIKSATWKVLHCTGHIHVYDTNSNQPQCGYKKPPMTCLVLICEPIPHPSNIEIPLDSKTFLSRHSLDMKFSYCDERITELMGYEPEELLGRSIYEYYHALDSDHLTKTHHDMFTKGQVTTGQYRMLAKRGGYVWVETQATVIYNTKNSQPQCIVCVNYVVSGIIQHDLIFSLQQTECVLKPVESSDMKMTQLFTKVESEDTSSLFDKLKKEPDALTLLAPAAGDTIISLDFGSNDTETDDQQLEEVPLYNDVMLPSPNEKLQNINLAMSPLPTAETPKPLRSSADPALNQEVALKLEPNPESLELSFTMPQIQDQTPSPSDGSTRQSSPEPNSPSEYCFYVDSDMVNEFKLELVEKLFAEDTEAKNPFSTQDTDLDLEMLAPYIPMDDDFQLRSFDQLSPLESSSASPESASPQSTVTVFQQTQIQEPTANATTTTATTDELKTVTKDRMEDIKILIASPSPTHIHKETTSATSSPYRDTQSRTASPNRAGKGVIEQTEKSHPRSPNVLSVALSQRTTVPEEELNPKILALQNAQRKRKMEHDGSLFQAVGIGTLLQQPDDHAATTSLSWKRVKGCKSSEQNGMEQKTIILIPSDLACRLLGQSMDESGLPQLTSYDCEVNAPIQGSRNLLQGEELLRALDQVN
Sequence of Paired box protein Pax-6 (Homo sapiens) (P26367 whole entry, looked up): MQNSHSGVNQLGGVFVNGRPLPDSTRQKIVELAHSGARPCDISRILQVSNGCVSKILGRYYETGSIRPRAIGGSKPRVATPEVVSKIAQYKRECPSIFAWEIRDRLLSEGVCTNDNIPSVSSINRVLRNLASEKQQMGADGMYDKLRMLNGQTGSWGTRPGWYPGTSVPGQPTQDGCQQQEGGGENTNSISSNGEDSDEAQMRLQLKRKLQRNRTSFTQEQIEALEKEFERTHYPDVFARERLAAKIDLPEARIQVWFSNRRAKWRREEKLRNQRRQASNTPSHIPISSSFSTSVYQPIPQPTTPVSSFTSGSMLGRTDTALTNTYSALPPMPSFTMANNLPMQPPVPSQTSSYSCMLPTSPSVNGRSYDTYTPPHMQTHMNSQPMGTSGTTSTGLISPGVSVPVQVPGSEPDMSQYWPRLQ
Sequence of Transcription factor Sp1 (Homo sapiens) (P08047 whole entry, looked up, the tested form may be a part): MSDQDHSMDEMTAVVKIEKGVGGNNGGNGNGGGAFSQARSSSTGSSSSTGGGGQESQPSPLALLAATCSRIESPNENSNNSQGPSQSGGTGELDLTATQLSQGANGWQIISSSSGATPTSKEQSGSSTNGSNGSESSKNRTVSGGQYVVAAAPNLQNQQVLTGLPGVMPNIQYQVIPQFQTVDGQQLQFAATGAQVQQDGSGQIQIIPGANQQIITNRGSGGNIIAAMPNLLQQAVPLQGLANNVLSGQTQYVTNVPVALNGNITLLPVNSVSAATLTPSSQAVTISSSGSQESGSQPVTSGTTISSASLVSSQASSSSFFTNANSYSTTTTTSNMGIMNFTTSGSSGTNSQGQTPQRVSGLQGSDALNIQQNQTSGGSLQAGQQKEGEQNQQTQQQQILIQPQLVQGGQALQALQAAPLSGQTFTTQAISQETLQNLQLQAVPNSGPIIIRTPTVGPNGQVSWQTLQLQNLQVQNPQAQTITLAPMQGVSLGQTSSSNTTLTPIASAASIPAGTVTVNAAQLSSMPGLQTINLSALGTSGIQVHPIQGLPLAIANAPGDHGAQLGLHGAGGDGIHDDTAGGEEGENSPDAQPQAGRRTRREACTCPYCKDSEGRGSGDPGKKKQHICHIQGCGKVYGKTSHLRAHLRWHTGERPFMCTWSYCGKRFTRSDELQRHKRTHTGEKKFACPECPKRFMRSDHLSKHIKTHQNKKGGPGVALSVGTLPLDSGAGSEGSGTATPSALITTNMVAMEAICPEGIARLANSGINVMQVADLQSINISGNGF
Sequence of Hepatocyte nuclear factor 6 (Homo sapiens) (Q9UBC0 whole entry, looked up, the tested form may be a part): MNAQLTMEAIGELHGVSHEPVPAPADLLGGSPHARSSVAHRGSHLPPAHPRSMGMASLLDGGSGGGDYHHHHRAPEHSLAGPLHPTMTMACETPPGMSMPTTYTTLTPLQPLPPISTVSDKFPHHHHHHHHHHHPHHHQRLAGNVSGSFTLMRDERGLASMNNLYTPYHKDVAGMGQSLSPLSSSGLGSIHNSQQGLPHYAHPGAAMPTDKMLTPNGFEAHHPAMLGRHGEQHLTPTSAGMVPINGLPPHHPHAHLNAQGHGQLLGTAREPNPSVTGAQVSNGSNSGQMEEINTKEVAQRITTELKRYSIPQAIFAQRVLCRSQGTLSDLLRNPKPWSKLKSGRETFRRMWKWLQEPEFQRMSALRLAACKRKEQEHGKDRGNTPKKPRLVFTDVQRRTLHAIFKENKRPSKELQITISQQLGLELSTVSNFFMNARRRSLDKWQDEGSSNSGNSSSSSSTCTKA

O=C(N[C@H]1CN2CCC1CC2)c1ccc2c(c1)OCCO2
active: [9] 100 µM
not listed: [19] | [20]
inactive: all other assays above

O=C(Cc1ccccc1)OCCc1ccccc1
active: [18] 115 µM
not listed: [19] | [20]
inactive: all other assays above

[F][Sn]([c]1ccccc1)([c]1ccccc1)[c]1ccccc1
active: [1] 0.562 µM | [4] 0.327 µM | [6] 0.339 µM | [7] 0.346 µM | [8] 0.466 µM | [10] 0.0319 µM | [11] 0.328 µM | [12] 0.303 µM | [14] 0.597 µM | [15] 0.58 µM
inactive: [2] | [3] | [5] | [13] | [16] | [17] | [18]

O=S(=O)(C(Cl)(Cl)Cl)C(Cl)(Cl)Cl
inactive: [2] | [3] | [4] | [5] | [19] | [9] | [14] | [17]
active: [1] 16.4 µM | [6] 16.5 µM | [7] 16 µM | [8] 11.1 µM | [11] 11.1 µM | [12] 11.1 µM | [13] 16.8 µM | [15] 16.9 µM | [16] 7.46 µM

O=C(Cl)OCCOCCOC(=O)Cl
not listed: [9] | [18] | [19] | [20]
inactive: all other assays above

CCOc1ccc(N)cc1
active: [8] 46.6 µM
not listed: [9] | [20]
inactive: all other assays above

CCOP(=S)(OCC)SCS(=O)(=O)C(C)(C)C
active: [8] 4.12 µM
not listed: [5] | [17]
inactive: all other assays above

O=C1C[C@@H]2OCC=C3CN4CC[C@]56c7ccccc7N1[C@H]5[C@H]2[C@H]3C[C@H]46
active: [8] 44.6 µM and 10.9 µM
not listed: [4] | [9] | [17]
inactive: all other assays above

From PubChem BioAssay (EPA / NIEHS)
